Among the data in PubChem BioAssay (EPA / NIEHS) are outcome and AC50 values, retold here.

The subject of experiment [1] is zebrafish Peroxisome Proliferator-activated Receptor gamma (PPARg), gene 557037. Put plainly: ATG_zfPPARg_XSP1: Attagene TRANS-FACTORIAL Multi-Species (XSP1) HepG2 Assay for zebrafish Peroxisome Proliferator-activated Receptor gamma (PPARg) (AID 2283801). The essentials: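 HepG2 cells transiently transfected with GAL4-UAS reporter units including a zebrafish PPARg–GAL4 chimera, dosed 24 h with 3 nM 6-alpha-fluorotestosterone present. Reporter mRNA quantified by RT-PCR, FAM labelling, HpaI digestion and capillary electrophoresis; induction versus DMSO.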

The target in experiment [2] is frog Thyroid hormone Receptor alpha (TRa), thra-a (gene 397942) (UniProt P15204). Put plainly: ATG_frTRa_XSP1: Attagene TRANS-FACTORIAL Multi-Species (XSP1) HepG2 Assay for frog Thyroid hormone Receptor alpha (TRa) (AID 2283804). The method, boiled down: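 HepG2 cells transiently transfected with frog TRa-GAL4 chimeric reporter units, dosed 24 hr with 3 nM 6-alpha-fluorotestosterone present; reporter mRNA quantified by RT-PCR, fluorescent labelling and capillary electrophoresis, gain of signal versus DMSO.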
Sequence of frog Thyroid hormone Receptor alpha (TRa), thra-a (gene 397942) (P15204 whole entry, looked up, the tested form may be a part): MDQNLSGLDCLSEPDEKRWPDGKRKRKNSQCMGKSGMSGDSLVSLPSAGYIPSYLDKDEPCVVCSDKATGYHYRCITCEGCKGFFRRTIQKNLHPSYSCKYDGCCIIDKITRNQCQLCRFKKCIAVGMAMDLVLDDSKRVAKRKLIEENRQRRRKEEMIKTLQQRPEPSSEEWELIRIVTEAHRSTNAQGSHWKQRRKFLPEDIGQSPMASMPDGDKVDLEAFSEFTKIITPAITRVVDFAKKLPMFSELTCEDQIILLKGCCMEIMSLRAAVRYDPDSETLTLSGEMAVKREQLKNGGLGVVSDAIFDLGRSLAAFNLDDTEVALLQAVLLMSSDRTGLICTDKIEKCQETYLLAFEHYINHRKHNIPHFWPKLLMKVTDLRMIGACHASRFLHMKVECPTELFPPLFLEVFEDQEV

Experiment [3] deals with human Thyroid hormone Receptor alpha (TRa), THRA (gene 7067) (UniProt P10827). As to the kind of experiment: ATG_hTRa_XSP1: Attagene TRANS-FACTORIAL Multi-Species (XSP1) HepG2 Assay for human Thyroid hormone Receptor alpha (TRa) (AID 2283805). As for the experimental part: (§1) ATG_XSP1_multi-species_TRANS is a cell-based, multiplexed assay created by modifying the existing Attagene TRANS-FACTORIAL system to include a panel of nuclear receptors from some or all the following species: human (Homo sapiens), mouse (Mus musculus), frog (Xenopus laevis), zebrafish (Danio rerio), chicken (Gallus gallus), and turtle (Chrysemys picta). The ECOTOX-FACTORIAL format uses HepG2, a human liver cell line, with measurements taken at 24 hours after chemical dosing in a 24-well plate. Xsp1 included 3 nM 6-alpha-fluorotestosterone to partially stimulate the androgen receptor.ATG_hTRa_XSP1 is one of 29 assay components measured or calculated from the ATG_XSP1_multi-species_TRANS assay. It is designed to make measurements of mRNA induction, a form of inducible reporter, as detected with fluorescence intensity signals by Reverse transcription polymerase chain reaction (RT-PCR) and Capillary electrophoresis technology.The assay endpoint ATG_hTRa_XSP1 was analyzed in the positive analysis fitting direction relative to DMSO as the negative control and baseline of activity. […] Furthermore, this assay endpoint can be referred to as a primary readout, because this assay has produced multiple assay endpoints where this one serves a reporter gene function. […]
Sequence of human Thyroid hormone Receptor alpha (TRa), THRA (gene 7067) (P10827 whole entry, looked up): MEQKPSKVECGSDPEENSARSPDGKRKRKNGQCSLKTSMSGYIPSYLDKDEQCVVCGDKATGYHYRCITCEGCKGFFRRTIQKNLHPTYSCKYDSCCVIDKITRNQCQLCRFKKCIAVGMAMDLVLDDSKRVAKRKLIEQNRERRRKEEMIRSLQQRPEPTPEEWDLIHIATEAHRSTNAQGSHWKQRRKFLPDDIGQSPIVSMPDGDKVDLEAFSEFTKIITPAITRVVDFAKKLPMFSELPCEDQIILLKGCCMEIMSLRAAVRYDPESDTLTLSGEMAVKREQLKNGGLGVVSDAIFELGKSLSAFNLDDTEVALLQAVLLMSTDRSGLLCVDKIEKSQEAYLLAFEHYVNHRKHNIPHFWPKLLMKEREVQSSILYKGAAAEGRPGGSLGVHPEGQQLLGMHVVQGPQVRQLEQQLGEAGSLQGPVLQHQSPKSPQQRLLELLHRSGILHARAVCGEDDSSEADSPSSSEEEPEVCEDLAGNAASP

In experiment [4] the test system is turtle Thyroid Hormone Receptor, alpha (TRa), gene 101949057. As to the kind of experiment: ATG_trTRa_XSP1: Attagene TRANS-FACTORIAL Multi-Species (XSP1) HepG2 Assay for turtle Thyroid Hormone Receptor, alpha (TRa) (AID 2283806). As for the experimental part: ATG_XSP1_multi-species_TRANS is a cell-based, multiplexed assay created by modifying the existing Attagene TRANS-FACTORIAL system to include a panel of nuclear receptors from some or all the following species: human (Homo sapiens), mouse (Mus musculus), frog (Xenopus laevis), zebrafish (Danio rerio), chicken (Gallus gallus), and turtle (Chrysemys picta). The ECOTOX-FACTORIAL format uses HepG2, a human liver cell line, with measurements taken at 24 hours after chemical dosing in a 24-well plate. Xsp1 included 3 nM 6-alpha-fluorotestosterone to partially stimulate the androgen receptor.ATG_trTRa_XSP1 is one of 29 assay components measured or calculated from the ATG_XSP1_multi-species_TRANS assay. It is designed to make measurements of mRNA induction, a form of inducible reporter, as detected with fluorescence intensity signals by Reverse transcription polymerase chain reaction (RT-PCR) and Capillary electrophoresis technology.The assay endpoint ATG_trTRa_XSP1 was analyzed in the positive analysis fitting direction relative to DMSO as the negative control and baseline of activity. Using a type of inducible reporter, measures of mRNA for gain-of-signal activity can be used to understand the reporter gene at the transcription factor-level as they relate to the gene TR. Furthermore, this assay endpoint can be referred to as a primary readout, because this assay has produced multiple assay endpoints where this one serves a reporter gene function. […]
Human liver HepG2 cells are transiently transfected with multiple reporter transcription units (MRTUs) in 6-well plates using FuGene 6 reagent (Roche; 3 ml FuGene/1 mg DNA). […] A major difference between the CIS and TRANS system is that in CIS activities of endogenous TFs are measured, whereas the TRANS assay evaluates changes in activities of exogenous, chimeric NR-Gal4 proteins. […] The fragments were purified using Qiaquick PCR columns (Qiagen), analyzed on an ABI 3130xL genetic analyzer (Applied Biosystems) with peak positions identified by using a set of X-rhodamine (ROX)-labeled MapMarker1000 molecular weight standards (BioVentures). […]

Experiment [5] concerns the target zebrafish Thyroid Hormone Receptor alpha (TRa), thraa (gene 30670) (UniProt Q98867). As to the kind of experiment: ATG_zfTRa_XSP1: Attagene TRANS-FACTORIAL Multi-Species (XSP1) HepG2 Assay for zebrafish Thyroid Hormone Receptor alpha (TRa) (AID 2283807). The method, boiled down: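 HepG2 cells transiently transfected with GAL4-UAS reporter units including a zebrafish TRa–Gal4 chimera, dosed 24 h with 3 nM 6-alpha-fluorotestosterone present. Reporter mRNA quantified by RT-PCR and capillary electrophoresis; gain versus DMSO.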

Experiment [6] addresses human Thyroid hormone Receptor beta (TRb), THRB (gene 7068) (UniProt P10828). As to the kind of experiment: ATG_hTRb_XSP1: Attagene TRANS-FACTORIAL Multi-Species (XSP1) HepG2 Assay for human Thyroid hormone Receptor beta (TRb) (AID 2283808). The protocol:
as §1, with “receptor.ATG_hTRb_XSP1” for “receptor.ATG_hTRa_XSP1”, “ATG_hTRb_XSP1” for “ATG_hTRa_XSP1”

The target of experiment [7] is zebrafish Thyroid Hormone Receptor beta (TRb), thrb (gene 30607) (UniProt Q9PVE4). As to the kind of experiment: ATG_zfTRb_XSP1: Attagene TRANS-FACTORIAL Multi-Species (XSP1) HepG2 Assay for zebrafish Thyroid Hormone Receptor beta (TRb) (AID 2283809). The essentials: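 HepG2 cells transiently transfected with multiplexed GAL4-UAS reporter units expressing chimeric zebrafish TRb–Gal4. Dosed 24 h with 3 nM 6-alpha-fluorotestosterone present; reporter mRNA measured by RT-PCR, HpaI digestion and capillary electrophoresis; gain of signal versus DMSO.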
Sequence of zebrafish Thyroid Hormone Receptor beta (TRb), thrb (gene 30607) (Q9PVE4 whole entry, looked up, the tested form may be a part): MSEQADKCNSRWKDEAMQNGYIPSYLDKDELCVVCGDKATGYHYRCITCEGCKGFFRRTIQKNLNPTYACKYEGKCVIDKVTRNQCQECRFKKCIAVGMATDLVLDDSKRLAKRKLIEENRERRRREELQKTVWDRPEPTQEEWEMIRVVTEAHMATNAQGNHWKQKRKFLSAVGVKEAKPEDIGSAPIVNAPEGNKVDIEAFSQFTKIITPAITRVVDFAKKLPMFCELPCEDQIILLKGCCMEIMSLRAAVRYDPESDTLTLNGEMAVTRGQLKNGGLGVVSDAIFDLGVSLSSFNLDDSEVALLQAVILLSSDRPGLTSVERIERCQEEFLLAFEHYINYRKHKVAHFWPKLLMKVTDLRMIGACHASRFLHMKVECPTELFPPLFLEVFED

Experiment [8] can be described thus: ATG_XTT_Cytotoxicity_XSP1: Cytotoxicity Assessment in the Attagene TRANS-FACTORIAL Multi-Species (XSP1) HepG2 Assay (AID 2283810). The method, boiled down:
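XTT viability readout taken at 24 hours post-dosing in HepG2 liver cells co-treated with 3 nM 6-alpha-fluorotestosterone. Signal loss relative to DMSO controls reflects cytotoxicity.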

Experiment [9] deals with mouse Peroxisome Proliferator-activated Receptor gamma (PPARg), Pparg (gene 19016) (UniProt P37238). Put plainly: ATG_mPPARg_XSP1: Attagene TRANS-FACTORIAL Multi-Species (XSP1) HepG2 Assay for mouse Peroxisome Proliferator-activated Receptor gamma (PPARg) (AID 2283802). The method, boiled down:
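HepG2 cells transiently transfected with GAL4-UAS reporter units driven by mouse PPARg–GAL4 chimera; 3 nM 6-alpha-fluorotestosterone present. After 24 h dosing, reporter mRNA quantified by RT-PCR, fluorescent labelling and capillary electrophoresis; gain of signal versus DMSO.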

Experiment [10] concerns the target Nuclear receptor subfamily 1 group I member 2 (Mus musculus) (UniProt O54915). Put plainly: ATG_mPXR_XSP1: Attagene TRANS-FACTORIAL Multi-Species (XSP1) HepG2 Assay for mouse Pregnane X Receptor (PXR) (AID 2283803). The essentials: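 Transiently transfected HepG2 cells expressing a receptor-Gal4 chimera drive a GAL4-UAS reporter; 3 nM 6-alpha-fluorotestosterone included. Reporter mRNA read 24 h post-dose by RT-PCR and capillary electrophoresis; gain of signal relative to DMSO.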

Results filed as inconclusive are left out. Activity calls are given as the source filed them. The calls were made as follows: active = hit-call score of the fitted dose curve at least 0.9, where 1 is the maximum; inconclusive = response in the unintended direction; inactive = score below 0.9.

One may read the AC50 as the concentration giving half of the maximal activity seen.

Sequence of mouse Peroxisome Proliferator-activated Receptor gamma (PPARg), Pparg (gene 19016) (P37238 whole entry, looked up, the tested form may be a part): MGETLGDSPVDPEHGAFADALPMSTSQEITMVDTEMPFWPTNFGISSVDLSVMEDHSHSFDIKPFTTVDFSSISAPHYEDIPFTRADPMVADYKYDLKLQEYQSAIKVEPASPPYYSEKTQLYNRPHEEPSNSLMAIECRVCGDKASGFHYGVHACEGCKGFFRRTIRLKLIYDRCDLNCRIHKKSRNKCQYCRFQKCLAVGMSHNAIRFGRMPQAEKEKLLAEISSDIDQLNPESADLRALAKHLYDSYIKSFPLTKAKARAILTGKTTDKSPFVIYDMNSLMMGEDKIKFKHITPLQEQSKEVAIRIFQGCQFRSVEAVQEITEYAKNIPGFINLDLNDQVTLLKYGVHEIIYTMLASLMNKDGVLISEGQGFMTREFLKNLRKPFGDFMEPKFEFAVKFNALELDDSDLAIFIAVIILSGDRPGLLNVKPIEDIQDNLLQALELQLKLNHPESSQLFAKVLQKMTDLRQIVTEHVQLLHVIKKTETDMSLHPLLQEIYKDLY
Sequence of zebrafish Thyroid Hormone Receptor alpha (TRa), thraa (gene 30670) (Q98867 whole entry, looked up, the tested form may be a part): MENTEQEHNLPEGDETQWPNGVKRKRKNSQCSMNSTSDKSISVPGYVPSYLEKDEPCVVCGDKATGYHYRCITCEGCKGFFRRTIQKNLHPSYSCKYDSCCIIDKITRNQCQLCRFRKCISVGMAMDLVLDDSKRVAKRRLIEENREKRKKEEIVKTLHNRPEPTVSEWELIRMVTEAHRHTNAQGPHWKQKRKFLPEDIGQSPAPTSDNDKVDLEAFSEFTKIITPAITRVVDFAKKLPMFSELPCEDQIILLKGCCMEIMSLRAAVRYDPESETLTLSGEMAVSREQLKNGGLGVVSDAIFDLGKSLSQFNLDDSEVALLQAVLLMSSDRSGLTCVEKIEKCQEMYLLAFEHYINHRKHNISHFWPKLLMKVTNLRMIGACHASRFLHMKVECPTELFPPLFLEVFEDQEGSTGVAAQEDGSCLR
Sequence of Nuclear receptor subfamily 1 group I member 2 (Mus musculus) (O54915 whole entry, looked up, the tested form may be a part): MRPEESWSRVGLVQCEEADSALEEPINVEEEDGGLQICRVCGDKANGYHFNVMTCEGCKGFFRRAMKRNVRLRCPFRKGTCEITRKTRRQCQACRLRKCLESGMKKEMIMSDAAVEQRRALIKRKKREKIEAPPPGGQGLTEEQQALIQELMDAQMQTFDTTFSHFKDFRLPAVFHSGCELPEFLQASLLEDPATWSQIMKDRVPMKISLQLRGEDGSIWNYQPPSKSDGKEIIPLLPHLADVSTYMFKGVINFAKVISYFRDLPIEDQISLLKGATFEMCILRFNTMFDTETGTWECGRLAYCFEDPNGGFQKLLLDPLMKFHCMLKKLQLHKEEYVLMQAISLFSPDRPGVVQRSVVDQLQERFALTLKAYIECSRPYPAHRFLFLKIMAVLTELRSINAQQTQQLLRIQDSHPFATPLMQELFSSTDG
Sequence of human Thyroid hormone Receptor beta (TRb), THRB (gene 7068) (P10828 whole entry, looked up): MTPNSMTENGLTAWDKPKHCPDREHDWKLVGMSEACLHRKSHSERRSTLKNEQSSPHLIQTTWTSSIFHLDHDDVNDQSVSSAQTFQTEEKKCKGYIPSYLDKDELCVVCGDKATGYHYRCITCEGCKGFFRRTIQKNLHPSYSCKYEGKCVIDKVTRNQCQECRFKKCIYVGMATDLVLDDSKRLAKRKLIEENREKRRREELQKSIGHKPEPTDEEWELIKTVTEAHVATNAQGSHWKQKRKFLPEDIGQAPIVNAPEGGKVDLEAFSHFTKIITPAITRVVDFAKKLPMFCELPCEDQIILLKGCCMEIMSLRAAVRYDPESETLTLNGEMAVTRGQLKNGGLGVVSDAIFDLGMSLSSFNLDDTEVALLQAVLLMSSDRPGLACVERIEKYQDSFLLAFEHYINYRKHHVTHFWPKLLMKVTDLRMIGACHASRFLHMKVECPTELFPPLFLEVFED

Turning to `CCC[CH2][Sn]([Cl])([CH2]CCC)[CH2]CCC`, the compound was called inactive in experiment [1], in [2] and in experiment [4]. Further, the AC50 in experiment [3] was 0.0865 µM (active); in [5], 0.228 µM (active); in [6], 0.159 µM (active); in experiment [7], 0.084 µM (active); in experiment [8], 1.54 µM (active).
Take `Clc1ccc(C(c2ccc(Cl)cc2)C(Cl)Cl)cc1`: the compound was called inactive in experiment [1] and in experiment [5]. Further, the AC50 in [9] was 50.3 µM (active); in [10], 24.6 µM (active); in experiment [8], 100 µM (active).
For `Clc1ccc(C(c2ccc(Cl)cc2)C(Cl)(Cl)Cl)cc1`, the AC50 was 100 µM (active) in [1], 67.5 µM (active) in experiment [9] and 2.67 µM (active) in [10]. The call in [2], in experiment [4], in [7] and in experiment [8] was inactive.
In the case of `CCCCOC(=O)c1ccccc1C(=O)OCc1ccccc1`, the compound was classed as inactive in experiment [1], in [5], in experiment [7] and in experiment [8]. The AC50 in experiment [9] is 9.86 µM (active); in [10] it was 3.81 µM (active).
As to `C[C@]12C=CC3=C4CCC(=O)C=C4CC[C@H]3[C@@H]1CC[C@@H]2O`, the outcome in experiment [2], in [4], in [7] and in experiment [8] was inactive.
Take `CCCCCOC(=O)c1ccccc1C(=O)OCCCCC`: the compound was classed as inactive in [1], in experiment [3], in experiment [5], in experiment [6], in experiment [7] and in experiment [8]. In addition, the figures for the AC50 in [9] and in experiment [10] were 37.6 µM (active) and 5.96 µM (active), respectively.
